Source: PubChem BioAssay (Broad Institute)
aSyn 5UTR act: Activators via SNCA 5'UTR binding, MLPCN; actives 7.1% (n = 300,000); AID 1814; alpha-synuclein 5'UTR reporter, activators screen; activity score, % (tested at 7.5 µM), hits read low; in the data active = activity score below about -60%
Numbers without * were called inactive. The list is a sample of the results.

SMILES | aSyn 5UTR act
Cc1ccc(C(=O)NCC(=O)NC23CC4CC(CC(C4)C2)C3)cc1 | -76.3*
Cc1csc(NC(=O)Cc2c(F)cccc2Cl)n1 | -131.2*
O=C(CCS(=O)(=O)c1ccccc1)NC12CC3CC(CC(C3)C1)C2 | -179.3*
O=C(COc1ccc(Br)cc1CO)Nc1ccccc1F | -180.6*
Cc1cccc(CSc2nnc(-c3ccco3)n2C)c1 | -70.4*
O=C(Nc1nnc(CCc2ccccc2)s1)c1ccco1 | -87.2*
Cc1ccc(C(=O)Nc2ccccc2C(=O)NC(C(=O)O)C(C)C)cc1 (centres undefined) | -68.5*
O=C(O)c1cc(NN=C2CCN(Cc3ccccc3)CC2)ccc1Cl | -201.9*
CCOC(=O)CSc1nc2ccc(N3CCOCC3)cc2c(=O)n1Cc1ccc2c(c1)OCO2 | -81.9*
COc1ccc(C(=O)Nc2cccc3ccccc23)cc1 | -137.7*
O=C(Nc1ccc(F)c(Cl)c1)N1CCCCCC1 | -75.5*
Cc1cc(N2CCCCC2)n2ncc(-c3ccc(Cl)cc3)c2n1 | -181.3*
C/C(=N\NC(=O)c1ccc(Cl)c(Cl)c1)c1ccc(Br)s1 | 90.6
O=C(NC(=S)Nc1nc2c(ccc3ccccc32)s1)c1cccs1 | -63.2*
Cn1cc(/C=C2\SC(=O)N(c3ccc(O)cc3)C2=O)c2ccccc21 | -86.1*
Cc1cc(C)n(-c2nnc(NC34CC5CC(CC(C5)C3)C4)nn2)n1 | -172.2*
O=c1[nH]c(COc2ccc(Cl)cc2Cl)nc2ccccc12 | -188.9*
O=C(N/N=C/c1cn(-c2ccccc2)nc1-c1ccc2c(c1)OCCO2)c1ccncc1 | -98.5*
CC1CCCN(CCS(=O)(=O)c2ccccc2)C1 (centres undefined) | -150.5*
O=C(COc1ccccc1)Nc1ccc(-c2nnc(-c3ccco3)o2)cc1 | -83.9*
COc1ccc(NC(=O)c2ccc3ccccc3c2)cc1 | -92.0*
CC(C)c1ccc(C2C3CSCC=C3C(C#N)=C(N)C2(C#N)C#N)cc1 (centres undefined) | -83.7*
CC(=O)c1ccc(NC(=O)Nc2ccc([N+](=O)[O-])cc2)cc1 | -148.0*
O=C(O)c1cc(N/N=C/c2ccc(-c3ccccc3)cc2)ccc1Cl | -201.9*
COc1cc(/C=C/C(=O)NC(=O)c2ccccc2O)ccc1OC(C)=O | -161.2*
SMILES | aSyn 5UTR act
CCOC(=O)N1CCN(C(=O)c2cc(COc3c(F)cccc3F)on2)CC1 | -151.1*
Nc1ccc2nc3c(=O)n(C4CCCCC4)c(=O)[nH]c3nc2c1 | -130.2*
COc1cccc(C2CC(=O)Nc3cc4c(cc32)CCC4)c1 (centres undefined) | 84.2
CC(/C=C/c1ccc(OCc2ccccc2)cc1)=N\O | -132.8*
CC(C)c1ccc(N2C=Nc3ccc(C(C)C)cc3C2)cc1 | -63.1*
Cc1cc(N=NC(=O)c2ccccc2O)c2ccccc2c1O | -123.3*
N/C(=N\OC(=O)c1ccco1)c1ccccn1 | -118.8*
O=c1c2cccc(Cl)c2nc2n1Cc1ccccc1-2 | -153.5*
Cc1ccc(S(=O)(=O)N(C)c2ccc(OCC(=O)Nc3nc(-c4ccccc4)cs3)cc2)cc1 | -73.3*
Cc1oc(-c2ccccc2)nc1C(=O)Nc1nccs1 | -116.8*
CCc1cc2c(=O)n(-c3ccc(Br)cc3)cnc2s1 | -160.3*
CCN1CCN(C(=S)c2ccc(-c3ccccc3)cc2)CC1 | 65.8
Nc1ccc(NC(=O)c2cccc(C(=O)Nc3ccc(N)cc3Cl)c2)c(Cl)c1 | -85.4*
CC(C)N1C(=O)CC(Nc2ccc(N3CCOCC3)cc2)C1=O (centres undefined) | -145.0*
O=C(Nc1cc(-c2ccccc2)[nH]n1)c1ccccc1F | -207.2*
Cc1cc(O)cc2c1C(=O)/C(=C/c1ccco1)O2 | -116.2*
Cc1ccc(NC(=O)CNCc2ccccc2Cl)cc1S(=O)(=O)N(C)C | -71.9*
COc1cc2c(cc1OC)C(c1ccccc1)N(C(=O)CCl)CC2 (centres undefined) | -85.6*
Cc1ccc(-n2nc3cc(C)c(NC(=S)NC(=O)/C=C/c4ccco4)cc3n2)cc1 | -256.8*
O=C(NC(=Nc1nc2ccccc2o1)NC(=O)c1ccccc1)c1ccccc1 | -104.5*
Cc1ccc(/C=N/NC(=O)c2c[nH]c3ccccc23)s1 | -112.5*
O=[N+]([O-])c1ccc(-c2cnc3ccccc3n2)cc1 | -124.4*
Cc1cccc(Oc2cc([N+](=O)[O-])cc3c2C(=O)Nc2ccccc2O3)c1 | -68.0*
CN(C)c1ccc(/C=N/NC(=O)c2ccn(C)n2)cc1 | -114.8*
COc1ccc(CCn2c(=N)c(C(=O)N3CCN(C)CC3)cc3c(=O)n4ccccc4nc32)cc1 | -65.3*
SMILES | aSyn 5UTR act
O=C(N/N=C/c1ccccn1)c1ccccc1 | -89.8*
CCCC(=O)Nc1nc2ccc(C(=O)OCC)cc2s1 | -135.8*
c1ccc(SCc2nc(-c3ccncc3)no2)cc1 | -206.3*
S=C(Nc1ccccc1Cl)N1CCC(c2ccccc2)C1 (centres undefined) | -119.8*
NNC(=O)c1nn(-c2ccccc2)cc1O | 83.4
COc1ccc2nc(NC(=O)Nc3ccccc3OC)sc2c1 | -88.8*
CC(=O)c1sc(NC(=O)c2ccccc2F)nc1-c1ccccc1 | -124.5*
C/C(CC(=O)Nc1cccc2c1CCCC2)=N\NC(=O)c1ccccc1N | -109.8*
Cc1ccc(-c2cc(C(=O)N/N=C/c3c[nH]c4ccccc34)[nH]n2)cc1 | 77.5
Cc1occc1C(=O)N/N=C/C=C/c1ccc(N(C)C)cc1 | -129.2*
Brc1ccc(-c2noc(CCc3ccccc3)n2)cc1 | -84.4*
O=C(NC1CCCC1)c1cc(-c2ccc(Cl)cc2Cl)on1 | -121.7*
O=C(CSc1ccc(Cl)cc1)Nc1cccc(-c2nc3ccccc3[nH]2)c1 | -89.3*
Cc1cccc(NC(=O)CSc2nc(C)c(CC(=O)c3ccc(Br)cc3)c(C)c2C#N)c1C | 49.1
O=C(Nc1nccs1)c1ccc(Cl)s1 | -105.6*
CC(=O)Nc1ccccc1C(=O)C(=O)Nc1ccc(C)c(C)c1 | -181.7*
Cc1ccccc1-c1noc(-c2ccc(Cl)cc2)n1 | -192.1*
COc1cccc(C(=O)/C=C2\Sc3ccccc3N2C)c1 | -131.4*
COCc1nn2c(N)c(-c3ccccc3)cnc2c1-c1ccccc1 | -105.5*
C=CCN(CC=C)CCOc1ccc(OC(C)C)cc1 | -63.3*
Cc1ccccc1C(=O)O/N=C/c1c(N2CCOCC2)n(C)c2ccccc12 | 86.5
S=C(NCc1ccccn1)Nc1ccc(Cl)cc1Cl | -129.7*
CCCc1nn(C)c(C(=O)Nc2ccc3ccccc3c2)c1Cl | -203.9*
O=C(Nc1ccc2nc3n(c(=O)c2c1)CCCC3)c1cccc([N+](=O)[O-])c1 | -102.9*
Cc1ccc2nc(N3C(=O)CNC3=S)sc2c1 | -68.3*
SMILES | aSyn 5UTR act
COC(=O)c1cc2c(s1)-c1ccc(OC)cc1CC2 | -211.7*
CCOC(=O)c1sc(=NC(=O)c2ccc(F)cc2)n(C)c1C | -103.9*
CN1CCN(C2=C(Cl)C(=O)N(C3CCCCC3)C2=O)CC1 | -84.4*
O=C(CCCC(=O)c1ccc(F)cc1)c1ccc(F)cc1 | -117.6*
CCCc1cc(=O)n2c([nH]c3ccccc32)c1C#N | -69.6*
O=C(O)c1ccccc1C(=O)Nc1ccc(Oc2cccc3ccccc23)cc1 | 94.4
COC(=O)CN1C(=O)S/C(=C/c2cc(C)n(C)c2C)C1=O | -167.4*
CCCNC1=C(N(C(C)=O)c2cccc(F)c2)C(=O)c2ccccc2C1=O | 91.7
N/C(=N\OC(=O)c1ccccc1[N+](=O)[O-])c1ccccn1 | -103.8*
O=c1c2ccccc2sc2ccc(NCCCN3CCOCC3)cc12 | -158.4*
Cn1ncc(Cl)c(Oc2ccc(Cl)cc2)c1=O | -72.6*
